VP16 counter: VP16 counterscreen qHTS for inhibitors of ROR gamma transcriptional activity. Potency, µM (top dose mostly 53.6 µM), hits mostly inhibitors. AID 2546, 2010. Drosophila S2 Gal4-VP16 UAS-luciferase, luminescence, 20 h. actives 3.5% (n = 310,000);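 note: Gal4-VP16 expression switched on by copper sulfate through the metallothionein promoter; nearly all actives have a fitted effect of over 50% in size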
KinaseGlo FLuc: Counterscreen for Luciferase (Kinase-Glo TM) Inhibition; Potency, µM (doses to about 38.3 µM), actives largely listed as inhibitors; Kinase-Glo luciferase, ATP luminescence, 8 min; AID 1379, 2008; Luciferin 4-monooxygenase (Photuris pensylvanica), Q27757; actives 0.28% (n = 200,000); note: nearly all actives have a fitted effect of over 60% in size
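Recombinant Kinase-Glo luciferase, 10 uM ATP (linear range), luciferin; imidazole pH 7.2 / KCl / MgCl2 / Tween / BSA buffer; 8 min RT; luminescence.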
RORg inh: qHTS for inhibitors of ROR gamma transcriptional activity; Nuclear receptor ROR-gamma (Mus musculus), P51450; Drosophila S2 Gal4-RORgamma UAS-luciferase reporter, 20 h; Potency, µM (highest dose often 53.6 µM), most hits filed as inhibitors; actives 5.4% (n = 310,000); AID 2551, 2010; note: nearly all actives have a fitted effect of over 60% in size
Target sequence (P51450 whole entry, looked up, the tested form may be a part): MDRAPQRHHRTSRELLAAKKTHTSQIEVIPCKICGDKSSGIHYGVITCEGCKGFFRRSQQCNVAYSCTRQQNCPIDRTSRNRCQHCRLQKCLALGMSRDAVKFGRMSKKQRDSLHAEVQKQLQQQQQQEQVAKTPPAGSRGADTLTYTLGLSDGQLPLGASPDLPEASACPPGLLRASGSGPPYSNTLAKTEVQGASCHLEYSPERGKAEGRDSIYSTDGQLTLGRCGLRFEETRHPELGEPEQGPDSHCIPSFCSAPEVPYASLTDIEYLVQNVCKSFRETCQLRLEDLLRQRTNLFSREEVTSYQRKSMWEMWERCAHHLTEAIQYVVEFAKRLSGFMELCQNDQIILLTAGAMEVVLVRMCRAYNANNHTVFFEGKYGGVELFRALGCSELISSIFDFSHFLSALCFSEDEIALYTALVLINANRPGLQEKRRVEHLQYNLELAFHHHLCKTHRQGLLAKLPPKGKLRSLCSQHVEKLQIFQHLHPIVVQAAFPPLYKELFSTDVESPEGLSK
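A Gal4/UAS one-hybrid system in insect cells: metallothionein-promoter Gal4–ROR gamma fusion plus Photinus luciferase reporter. Copper sulfate 700 uM final, 20 hr ambient incubation, luminescent detection after 10 min with reagent.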
Numbers stand for hits; - = inactive; ? = inconclusive; . = no result given; [ ] = remark or other dose. In the library only some 6.4% were active in any assay of this set; here they are far more common. Calls come from the whole dose curve; as a rule, active = well fitted curve in the direction sought with a large enough effect; inconclusive = small, poorly fitted or top-dose-only effect, or another doubt; inactive = no such curve, though single readings can be large; an effect the other way counts as inactive or inconclusive.

SMILES | VP16 counter | KinaseGlo FLuc | RORg inh
COc1ccc(NC(=O)N2CCCC3(CCN(C(C)=O)CC3)C2)cc1 | - | - | -
CN(c1ccccc1)S(=O)(=O)c1ccc(NC(=S)NC(=O)c2ccccc2)cc1 | ? | - | 17.8µM
Cc1ccc(-c2c(C(=O)N/N=C/c3sccc3C)nnn2-c2nonc2N)cc1 | 5.6µM | . | 4.5µM
CN(C)CCCN(C(=O)CCOc1ccccc1)c1nc2c(F)cccc2s1 | - | - | 8.91µM
Cc1cc(C(=O)Nc2ccccc2)oc1C | - | 13µM | -
Cc1nc2ccc(NC(=S)NC3CCCCC3)cc2nc1C | -[10 µM] | - | 5µM
N=c1c(-c2nc3ccccc3[nH]2)cc(C(=O)c2cccs2)nn1-c1ccccc1 | ? | - | -
Cn1ccnc1C(=O)c1cccc(Br)c1 | - | . | -
O=C(NCCCN1CCCC1)Nc1ccccc1[N+](=O)[O-] | - | . | -
CC(C)(C)c1n[nH]c(=S)n(/N=C/c2cccs2)c1=O | 15.8µM | - | 10µM
C/C(=N\NC(=O)C1(C)CC1(Br)Br)c1ccc(NC(=O)c2ccc(C)o2)cc1 (centres undefined) | - | - | -
CC(=O)Nc1ccc(OC(C)=O)cc1 | - | . | -
Cc1c(Cl)cccc1NC(=O)C(=O)NNC(=O)c1ccccc1F | ? | - | 14.1µM
COc1ccc(CNS(=O)(=O)NCc2ccc(C)cc2)cc1OC | ? | - | -
CC(=O)Oc1c(-c2ccc(Br)o2)oc2ccccc2c1=O | 7.1µM | . | 7.1µM
CCOc1cc(C2NN=C(c3ccc(C)cc3)S2)ccc1O (centres undefined) | 14µM | - | 1.1µM
CC(C)C1Cc2c(sc(NC(=S)NC(=O)c3ccccc3)c2C#N)CO1 (centres undefined) | ? | - | 5.6µM
Cc1ccc(NC(=O)CCCC2CCCCC2)c(O)c1 | - | . | -
COc1ccc(CNC(=O)CCSCc2cccc(F)c2)cc1 | - | . | -
Cc1ccc(NS(=O)(=O)c2ccc(NC(=O)C3CC3)cc2)c(C)c1 | 25µM | . | -
Cc1ccccc1NC1=NCC(c2ccc([N+](=O)[O-])cc2)S1 (centres undefined) | 22µM | - | ?
O=C(CNCc1ccc(F)cc1)Nc1ccccc1[N+](=O)[O-] | - | - | -
COc1ccc(NC(=S)NC(=O)/C=C/c2ccco2)c(OC)c1 | 12.6µM | . | 12.6µM
CC(C)NC(=O)CC(=O)N/N=C/c1ccc(F)cc1 | - | - | -
Cc1ccc(C(=O)O)cc1NS(=O)(=O)c1ccc2c(c1)oc(=O)n2C | - | . | -
SMILES | VP16 counter | KinaseGlo FLuc | RORg inh
CN(C(=O)c1ccncc1)C1CCS(=O)(=O)C1 (centres undefined) | - | - | -
Cc1cccc(-c2noc(CSc3ccccc3)n2)c1 | - | - | -
CN1CCN(C(=S)c2cn(Cc3ccccc3F)c3ccccc23)CC1 | - | - | 11µM
CN(C)C(=O)COc1ccc2c(-c3ccccc3)cc(=O)oc2c1 | - | . | -
CN(CC(=O)N1CCc2ccccc2C1)c1ccccc1 | - | . | -
CCCCn1c(NC(=S)Nc2ccccc2)nc2ccccc21 | 1.4µM | - | 1µM
COc1ccc(-c2cn3c(n2)CCC3)cc1 | - | - | ?
O=c1c2ccccc2sn1-c1ccccc1 | 2.8µM | - | 3.5µM
COc1ccc(-c2c(C)nn(-c3ccccc3)c2N)cc1 | - | - | -
O=C(CCc1ccccc1)NNC(=O)c1ccccc1Br | - | - | -
CC(=O)N/C(N)=N/c1nc2cc([N+](=O)[O-])ccc2o1 | - | . | -
CN(C)c1ccc(NC(=S)c2ccccn2)cc1 | 0.63µM | 13µM | 0.28µM
Cc1ccc2[nH]c3c(N4CCc5ccccc5C4)ncnc3c2c1 | 3.16µM | - | ?
O=C(NC(=S)Nc1nc(-c2ccccc2)cs1)c1ccco1 | ? | - | 3.55µM
O=C1N/C(=N/N=C/c2ccccc2)SC1(c1ccccc1)c1ccccc1 | - | - | -
Cc1oc(/C=N/NC(=O)CC2(C)OCCO2)cc1Br | - | - | -
O=C(CN1C(=O)CSc2ccc(S(=O)(=O)N3CCOCC3)cc21)NCc1cccnc1 | - | - | -
O=C(/C=C\c1ccc(-c2cccc([N+](=O)[O-])c2)o1)N1CCOCC1 | - | - | -
CC(C)[C@H](NC(=O)c1ccccc1)C(=O)OCC(=O)/C=C1/N(C)c2ccccc2C1(C)C | ? | - | -
CS(=O)(=O)Nc1ccc(C(=O)Nc2ccc(S(=O)(=O)N3CCCC3)cc2)cc1 | - | - | -
O=C(CSc1nnc(COc2ccccc2)o1)N1CCOCC1 | - | - | 0.112µM
O=C(NCCOC(=O)c1c(F)cccc1Cl)c1c(F)cccc1Cl | - | . | -
CCCCC/C=C\C/C=C\C/C=C\CCCCC(=O)NCCCC(=O)O | - | - | -
COc1cccc(C(=O)CC(C#N)c2ccc(F)cc2)c1 (centres undefined) | - | . | -
COc1cccc(NC(=S)NCc2ccc(F)cc2)c1 | 7.1µM | . | ?
SMILES | VP16 counter | KinaseGlo FLuc | RORg inh
Cc1nn(-c2ccc(C(=O)Nc3nnc(C4CC4)s3)cc2)c(C)c1Cl | - | - | -
Cc1ccsc1C(=O)N/N=C/c1ccc2c(c1)OCO2 | ? | 2µM | ?
CCCC1OC2CC3C4CCC5=CC(=O)C=CC5(C)C4C(O)CC3(C)C2(C(=O)O)O1 (centres undefined) | - | . | 14µM
COCOc1ccc(Br)cc1C(=O)[C@H]1O[C@H]1c1cccc(OC)c1 | -[10 µM] | . | -[10 µM]
Oc1ccc(Cl)cc1C1=Nc2ccccc2N=C(c2ccco2)C1 | ? | - | ?
CCN(CC)S(=O)(=O)c1cccc(NC(=O)c2ccc(Sc3nncn3C)c([N+](=O)[O-])c2)c1 | - | - | -
O=C(NC(=S)Nc1ccc(NC(=O)c2cccs2)cc1)c1ccco1 | ? | - | ?
O=C(NCc1ccco1)c1cccc(S(=O)(=O)N2CCCC2)c1 | - | . | -
C[N+]1([C@H](CO)Cc2c[nH]c3ccccc23)Cc2ccccc2C1 | . | -[7.66 µM] | .
COc1cc2c(cc1OC)CN(CC(=O)Nc1ccc(C)c(S(=O)(=O)N3CCOCC3)c1)CC2 | - | . | -
CCOc1ccccc1C(=O)NN1C(=O)CCC1=O | ? | - | 6.3µM
CC(=O)NCCNc1ccnc(-c2ccccc2C)n1 | - | . | -
CC(=O)Nc1cc2cc(NS(=O)(=O)c3ccc(C)cc3)ccc2oc1=O | - | . | -
Cc1ccccc1NC(=O)Nc1cccs1 | - | - | ?
O=C(O)c1ccc(COc2ccccc2/C=C2\NC(=O)N(Cc3ccccc3F)C2=O)cc1 | - | - | -
CCCCS/C(N)=N/N=C/c1cc(C)ccc1O | 5µM | - | 5.6µM
O=C(c1ccccc1O)N1N=C(C(F)(F)F)CC1(O)c1ccc([N+](=O)[O-])cc1 (centres undefined) | 10µM | . | 11.2µM
CC1(C)Cc2c(sc3nc(=S)[nH]c(N)c23)CO1 | 18µM | . | ?
Cc1ccc(-c2csc(NC(=O)CN3CC(C)OC(C)C3)n2)cc1 (centres undefined) | - | . | -
